Measured values from PubChem BioAssay (NCI).
The panel holds about 79,000 compounds, 15% with a hit somewhere; the sample as a whole holds those more often. Calls of active or inactive are those of the source. Rule as the data show it: active = growth inhibition above about 70%; inactive = the rest.

Legend:
[1] = NCI Yeast Anticancer Drug Screen. Data for the rad50 strain (AID 155);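 also: 0% = growth of vehicle-only cultures of the same strain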; details: S. cerevisiae rad50 strain growth inhibition; at 50.0 µM; active compounds read high
Outline: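 Vehicle-treated cultures provide the reference for the growth inhibition reported for compound-exposed, repair-deficient yeast.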

[2] = NCI Yeast Anticancer Drug Screen. Data for the mec2-1 strain (AID 157); details: S. cerevisiae mec2-1 strain, at 50.0 µM, active compounds read high
Outline: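 Growth inhibition is read against vehicle-treated controls after compound exposure of the mec2-1 yeast strain, which is defective in DNA damage repair or cell cycle control.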

[3] = NCI Yeast Anticancer Drug Screen. Data for the sgs1 mgt1 strain (AID 161);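 also: 0% = growth of cultures given vehicle only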; details: S. cerevisiae sgs1 mgt1 strain, at 50.0 µM, active compounds read high
Outline: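 This yeast growth screen uses a strain with defined DNA-repair lesions; compound-treated growth is compared with vehicle-treated growth.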

[4] = NCI Yeast Anticancer Drug Screen. Data for the cln2 rad14 strain (AID 165);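 also: 0% = growth equal to vehicle treated cultures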; details: S. cerevisiae cln2 rad14 strain, at 50.0 µM, active compounds read high
Outline: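 Growth inhibition, relative to vehicle-treated controls, is the read-out. The test organism is a yeast strain with defined genetic alterations, cln2 rad14.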

[5] = NCI Yeast Anticancer Drug Screen. Data for the bub3 strain (AID 167); details: S. cerevisiae bub3 mutant strain, at 50.0 µM, active compounds read high
Outline: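 Mutant yeast screening strain plus compound; vehicle-treated cultures serve as the 0% inhibition reference.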

[6] = NCI Yeast Anticancer Drug Screen. Data for the mlh1 rad18 strain (AID 175); details: S. cerevisiae mlh1 rad18 strain growth inhibition; at 50.0 µM; active compounds read high
Outline: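 Cells of a genetically altered yeast strain, deficient in DNA damage repair, were treated with compound. Their growth was then compared with that of vehicle-treated cultures to give inhibition.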

Measured: growth inhibition

CN=S(=O)(OC/C=C/COS(=O)(=NC)c1ccc(C)cc1)c1ccc(C)cc1 (stereo not drawn)
inactive: [1] -17.9% | [2] -21.9% | [3] -24.1% | [4] -8.55% | [5] -10.4% | [6] -26.3%

OCC1CCCCCCC1
inactive: [1] -4.25% | [2] -19.7% | [3] -3.15% | [4] 18.4% | [5] -3.65% | [6] -10.4%

CC(=O)Cn1c(=O)oc2ccccc2c1=O
inactive: [1] 22.6% | [2] -9% | [3] -10.7% | [4] 49.5% | [5] 17.9% | [6] 10.1%

COc1ccc(/C=N/n2cnc3c(c2=O)SC(=C(C#N)C#N)N3c2ccccc2)cc1
inactive: [1] -5.4% | [2] -35.5% | [3] -15.6% | [4] -16.1% | [5] -19.5% | [6] -41%

C=CCSCC1Nc2cc(Cl)c(S(N)(=O)=O)cc2S(=O)(=O)N1C (stereo not drawn)
inactive: [1] 22.8% | [2] 12.8% | [3] 8.05% | [4] 20.1% | [5] -3.75% | [6] 2.25%

COc1ccc(C(=O)Oc2ccc(C)c(CC(Cl)(Cl)Cl)c2)cc1
inactive: [1] -6.1% | [2] -9.5% | [3] 6.75% | [4] -12.3% | [5] -6.35% | [6] -14.4%

Cc1c(C)c(C)c(CNNC(=S)Nc2ccc(S(=O)(=O)N3CCCCC3)cc2)c(C)c1C
inactive: [1] -4.5% | [2] -17.9% | [3] 9.25% | [4] 8.6% | [5] 6.4% | [6] 7.6%

O=C1N2Cc3c4ccc5c3CN3C(=O)N6Cc7c(ccc(c7CN1C6(c1ccccc1)C23c1ccccc1)OCCOCCNCCOCCO4)OCCOCCNCCOCCO5 (stereo not drawn)
inactive: [1] -31.1% | [2] -26.2% | [3] -34.2% | [4] 3.4% | [5] -16.2% | [6] -30.1%

O=C(C[n+]1ccccc1)c1cc2c(c3ccccc13)CCCC2
inactive: [1] 3.3% | [2] -3.2% | [3] 36.3% | [4] 20.8% | [5] -4.6% | [6] 19.5%

Cc1cc(Cl)ncc1[N+](=O)[O-]
inactive: [1] -12.2% | [2] 14.3% | [3] 7.55% | [4] -15.9% | [5] -9.65% | [6] 5.75%

C[n+]1cc(-c2ccccc2)cc2ccccc21
inactive: [1] -1.4% | [2] 17.9% | [3] -0.3% | [4] -17.6% | [5] 4.5% | [6] -14.5%

CN(C)CCC(=O)C(=Cc1ccc(O)cc1)C(=O)CCN(C)C
inactive: [1] -35.2% | [2] -38.1% | [3] -2.4% | [4] -3.5% | [5] 7.1% | [6] -39.5%

N#CCCCN1CCOCC1
inactive: [1] 0.8% | [2] -20.9% | [3] -7.9% | [4] 15.7% | [5] 0% | [6] 3.6%

CC(=O)NCC1CCCO1 (stereo not drawn)
inactive: [1] 2.65% | [2] -18.6% | [3] -20.4% | [4] 3.85% | [5] 3.75% | [6] -5.9%

COc1ccc(Cc2cc(O)c(OC)cc2O)cc1
inactive: [1] 5.55% | [2] 17.1% | [3] 38.4% | [4] -22.2% | [5] -3.75% | [6] 26.8%

CCCCS(=O)(=O)c1ccc(Cl)cc1
inactive: [1] -2.65% | [2] -13.9% | [3] -4.45% | [4] -16% | [5] -3.9% | [6] 21.9%

CCOC(=O)c1c(O)csc1C
inactive: [1] -7.75% | [2] -6.35% | [3] -7.45% | [4] -14.2% | [5] -6.05% | [6] -8.15%

Oc1ccc(O)c(CCCc2cc(O)ccc2O)c1
inactive: [1] 13.3% | [2] 7.8% | [3] -2.25% | [4] 0.5% | [5] 6.95% | [6] 49.5%

[O-][n+]1cc[n+]([O-])c2cc(O)ccc21
inactive: [1] -13.5% | [2] -25.1% | [3] 3.8% | [4] -20.1% | [5] 1.1% | [6] 10.7%

CC1=NOC(=O)/C1=C/c1ccc(C)cc1
inactive: [1] 33.6% | [2] 20.8% | [3] 23.4% | [4] 2.55% | [5] 13.7% | [6] 8.05%

N#C/C(=C\c1c2ccccc2c(Cl)c2ccccc12)C(N)=S
inactive: [1] 34.2% | [2] 24.9% | [3] 45.1% | [4] 7.55% | [5] 15.4% | [6] 24.4%

Nc1cc(=O)n(C2OC(CO)C(O)C2O)cn1 (stereo not drawn)
inactive: [1] 6.85% | [2] -8.35% | [3] -0.3% | [4] -39.4% | [5] -19.4% | [6] 8.05%

O=[N+]([O-])c1cc(C(F)(F)F)ccc1F
inactive: [1] -16% | [2] -15.2% | [3] -2.3% | [4] -25.8% | [5] -12.4% | [6] -0.15%

O=C(/C=C(\Br)c1ccccc1)c1ccccc1
active: [1] 99.3% | [2] 99.5% | [3] 99.8% | [4] 99.2% | [5] 98.9% | [6] 99.3%

Nc1ccc(Nc2ccc([N+](=O)[O-])cc2S(=O)(=O)O)cc1
inactive: [1] 9.1% | [2] 4% | [3] -17% | [4] -16.4% | [5] -7.65% | [6] 10.8%

O=C1c2ccccc2C(=O)N1CCCSc1ccc(F)cc1
inactive: [1] 32.8% | [2] -9.5% | [3] 28.4% | [4] 3.5% | [5] 15.3% | [6] 36.2%

OC1CC2C=CC1CC2 (stereo not drawn)
inactive: [1] 14.9% | [2] 10.3% | [3] 2.4% | [4] 13.2% | [5] 25.1% | [6] 14.4%

CC(C)(C)c1cc(-c2cc(C(C)(C)C)nc(N)n2)nc(N)n1
inactive: [1] -4.9% | [2] -14.1% | [3] -14% | [4] -18.7% | [5] -35.3% | [6] -16.4%

COc1cc(NS(=O)(=O)c2ccc(N)cc2)nc(OC)n1
inactive: [1] -28.3% | [2] -11.3% | [3] -11.1% | [4] -60.2% | [5] -22.6% | [6] -3.9%

CC(=O)Nc1ccc(/C=N/NC(=O)c2ccc(O)cc2)cc1
inactive: [1] 1.7% | [2] 9.55% | [3] -2% | [4] 4.15% | [5] 2.35% | [6] 0.9%

CC(=O)NNc1nc(C)c(C(/C=C/c2ccccc2O)=N/N=C(N)N)s1
inactive: [1] -19.2% | [2] -19.4% | [3] -21.4% | [4] -7.1% | [5] -10.6% | [6] -33.2%

CNc1ccc(CC(=O)O)cc1
inactive: [1] -2.75% | [2] 3.85% | [3] -2.45% | [4] -42% | [5] -2.05% | [6] 1.8%

O=C(O)C(=Cc1ccc(Br)cc1)C(=O)O
inactive: [1] 41.5% | [2] -25.8% | [3] 13.5% | [4] 20.8% | [5] 23.1% | [6] 31.9%

O=C(O)c1cnc2c(ccc3[nH]cccc32)c1=O
inactive: [1] -7.3% | [2] -33.8% | [3] -9% | [4] 15.6% | [5] 19.6% | [6] -2.8%

CCOC(=O)C(NC(=O)c1ccccc1)(N1CCOCC1)C(F)(F)F (stereo not drawn)
inactive: [1] 25.3% | [2] -20.1% | [3] 8.05% | [4] 15.8% | [5] -3.45% | [6] -44.9%

O=C1NC2(CCN(CCc3ccccc3)CC2)Oc2ccccc21
inactive: [1] 28.9% | [2] -10.2% | [3] 15.7% | [4] 17.6% | [5] 11.5% | [6] 11.1%

O=S(=O)(CC(Br)c1ccccc1)c1ccccc1 (stereo not drawn)
inactive: [1] 44.7% | [2] 6.15% | [3] 5.05% | [4] -4.3% | [5] 60.5% | [6] 45%

COC(=O)CCc1cc(=O)oc2c3c(cc(OC)c12)OC1OC(=O)CC31 (stereo not drawn)
inactive: [1] -24% | [2] -22.3% | [3] -19.1% | [4] 6.4% | [5] -20.1% | [6] -7.25%
